In PubChem BioAssay (NCI):
Several values for one entry are separate records, joined by “and”; a condition that tells them apart may be missing. Equal values may be shown once. About 83,000 compounds went through this panel and 20% of them were active in at least one assay; those are over-represented in the sample as a whole.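 The endpoint reported here, percent growth, reads 100 for growth as untreated, 0 for no net growth and -100 for all cells dead.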 Activity calls are given as the source filed them. The calls were made as follows: active = growth percent below 10; inactive = the rest.

Tests used:
Test in all cases: NCI-60 one-dose screen, 48 h (100 = growth as untreated, 0 = no growth, -100 = all killed)
Details in all cases: 10 µM unless noted
[1] = tested on: HCT-15 colon
[2] = tested on: HT29 colon
[3] = tested on: SNB-75 CNS
[4] = tested on: SNB-19 CNS
[5] = tested on: U251 CNS
[6] = tested on: PC-3 prostate
[7] = tested on: SK-MEL-5 melanoma
[8] = tested on: UACC-62 melanoma
[9] = tested on: LOX IMVI melanoma
[10] = tested on: SK-MEL-28 melanoma

Measured: growth

O=C(O)C#Cc1ccc(Cl)cc1
inactive: [1] 103% | [2] 98.1% | [3] 85.6% | [4] 99.8% | [5] 93.8% | [6] 92% | [7] 96.1% | [8] 95.7% | [9] 91.5% | [10] 107%

Cc1nc2c(=O)[nH]c(=S)[nH]c2[nH]c1=O
inactive: [1] 105% and 104% | [2] 104% and 105% | [3] 97.4% and 84.1% | [4] 104% and 102% | [5] 113% and 104% | [6] 105% and 96.7% | [7] 111% | [8] 104% and 100% | [9] 96% | [10] 111% and 112%

C/C(CC(C)C)=N/NC(N)=S
inactive: [1] 79.4% | [2] 56.1% | [3] 99.3% | [4] 107% | [5] 79.3% | [6] 93.4% | [7] 99.5% | [8] 105% | [9] 95.4% | [10] 106%

O=C1c2cccnc2-c2ncccc21
inactive: [1] 111% [100 µM] | [2] 106% [100 µM] | [3] 93.8% [100 µM] | [4] 102% [100 µM] | [5] 100% [100 µM] | [6] 96.4% [100 µM] | [7] 103% [100 µM] | [8] 102% [100 µM] | [9] 99.7% [100 µM] | [10] 119% [100 µM]

CC1(C)OC(=O)C(=Cc2ccc(C#N)cc2)C(=O)O1
inactive: [1] 109% and 104% | [2] 97.7% and 100% | [3] 97% and 96.4% | [4] 98.9% and 101% | [5] 89.7% | [6] 84.3% and 99.2% | [7] 95.6% | [8] 101% and 117% | [9] 103% | [10] 114% and 101%

CCN(CC)Cc1cc2[nH]c3c4ccc(Cl)cc4ncc3c2cc1OC
3.79% (active) and 64.8% (inactive): [5]
-90% (active) and 115% (inactive): [10]
inactive: [1] 45.9% and 16.8% | [3] 74.9% and 84.7% | [4] 104% and 103% | [6] 52.4% and 70% | [8] 35% and 110%
active: [7] -97.7% | [9] -71.8% and -38.7%
10.2% (inactive) and 9.65% (active): [2]

OC1CCCN(Cc2ccccc2)C1 (stereo not given)
inactive: [1] 116% | [2] 102% | [3] 113% | [4] 92.2% | [5] 120% | [6] 97.4% | [7] 102% | [8] 91.1% | [9] 96.5% | [10] 108%

Nc1ccccc1SC1CC(=O)N(c2ccc(I)cc2)C1=O (stereo not given)
inactive: [1] 88.5% | [2] 93.3% | [3] 79.8% | [4] 96% | [5] 88.4% | [6] 94.2% | [7] 87.9% | [8] 82.7% | [9] 76.4% | [10] 90.8%

CN(C)CC(CN(C)C)C(O)c1ccccc1 (stereo not given)
inactive: [1] 99.3% | [2] 100% | [3] 94.5% | [4] 109% | [5] 99.5% | [6] 101% | [7] 106% | [8] 106% | [9] 97.8% | [10] 105%

Clc1ccc2sc(-c3ccccc3)nc2c1
inactive: [1] 100% | [2] 95.1% | [3] 67.7% | [4] 97.6% | [5] 105% | [6] 88% | [7] 91% | [8] 86.2% | [9] 101% | [10] 106%

CCN(CC)CCO/N=C1\CC(c2ccc(OC)c(OC)c2)Oc2ccccc21 (stereo not given)
inactive: [1] 88.6% | [2] 74.8% | [3] 68% | [4] 98.5% | [5] 93.6% | [6] 83% | [7] 93.4% | [8] 107% | [9] 89.6% | [10] 107%

Cc1cc(-c2ccc(N=Nc3c(C)nn(-c4ccc(S(=O)(=O)O)cc4)c3O)c(C)c2)ccc1N=Nc1ccc(O)c(C(=O)O)c1
inactive: [1] 97.9% | [2] 115% | [3] 99.9% | [4] 99.9% | [5] 99.1% | [6] 98.2% | [7] 98.7% | [8] 91.2% | [9] 95.4% | [10] 106%

O=C(O)Cc1cc(=O)[nH]n(-c2ccccc2)c1=O
inactive: [1] 107% | [2] 103% | [3] 91.3% | [4] 119% | [5] 99.9% | [6] 94% | [7] 107% | [8] 101% | [9] 100% | [10] 110%

CC(=O)C[n+]1ccccc1Sc1ccc(Cl)cc1
inactive: [1] 93.3% | [2] 108% | [3] 66.1% | [4] 88.7% | [5] 73% | [6] 58.3% | [7] 90.3% | [8] 84.6% | [9] 27.6% | [10] 100%

Clc1ccc2c(c1)N(C1CCCN(Cc3ccccc3)C1)c1ccccc1S2 (stereo not given)
inactive: [1] 26.6% | [2] 76.7% | [3] 27.6% | [4] 41.6% | [5] 17.4% | [6] 45% | [7] 23.3% | [8] 44% | [9] 57% | [10] 56.9%

O=C(O)COc1ccccc1F
inactive: [1] 113% | [2] 113% | [3] 94.4% | [4] 107% | [5] 109% | [6] 82.6% | [7] 95% | [8] 101% | [9] 96.5% | [10] 112%

COc1ccc(CCNC(=S)NN)cc1OC
inactive: [1] 123% | [2] 104% | [3] 106% | [4] 127% | [5] 105% | [6] 101% | [7] 103% | [8] 115% | [9] 103% | [10] 114%

O=C1c2ccccc2C(c2ccccc2)C1c1ccccc1 (stereo not given)
inactive: [1] 71.8% | [2] 98.9% | [3] 63.5% | [4] 91.9% | [5] 101% | [6] 80.7% | [7] 87.5% | [8] 67.8% | [9] 88.5% | [10] 111%

Cc1cc(=NO)cc(C)n1O
inactive: [1] 113% | [2] 114% | [3] 92.6% | [4] 103% | [5] 113% | [6] 102% | [7] 112% | [8] 102% | [9] 99.9% | [10] 112%

Cn1c(N)c(N=O)c(=O)n(C)c1=O
inactive: [1] 105% and 101% | [2] 111% and 90.2% | [3] 86.9% and 92.6% | [4] 99.8% and 102% | [5] 92.9% and 101% | [6] 96.2% and 96.9% | [7] 137% and 99.6% | [8] 103% and 93.1% | [9] 100% | [10] 104% and 100%

Nc1ccc2ccc(NS(=O)(=O)N3CCCCC3)cc2c1
active: [2] 4.34%
inactive: [1] 18.6% | [3] 30.1% | [4] 40.3% | [5] 23.3% | [6] 43.6% | [7] 25.3% | [8] 16.7% | [9] 46.6% | [10] 55.8%

CC(C)(C)C1=CC(=O)C(C(C)(C)C)=CC1=O
inactive: [1] 97.9% and 105% | [2] 109% and 99.8% | [3] 104% and 96.6% | [4] 86.2% and 101% | [5] 96.2% and 94.2% | [6] 90.8% and 101% | [7] 93.5% and 108% | [8] 87.1% and 99.6% | [9] 91.6% and 99.5% | [10] 114% and 109%
